Sampled rows, rich in hits. Any-hit rate of the full collection: about 6.7%.
T cruzi growth-1: inhibitors of T. cruzi proliferation | actives 5.9% (n = 77,000) | inhibition, % at 8.34 µM | T. cruzi beta-gal in NIH3T3, GalScreen luminescence, 90 h;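 active means mean inhibition above about 93%, with at least 55% of replicates each passing it, limit read from the data, passing the limit was not always enough; inconclusive means only one of those two conditions holds; inactive means neither condition holds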
Pf Dd2 growth: P. falciparum Dd2 growth inhibition; actives 2.3% (n = 94,000); activity change, % at 10 µM; SYBR Green, 72 h; stronger effect = lower value; in the data active means activity change below about -80%; inconclusive means no clear call, values can overlap the other calls
C diff growth: blocks growth of Clostridium difficile. AID 1259249. Clostridium difficile clinical isolate growth, OD600, 24 h; stronger effect = lower value. growth activity, negative = inhibition, % at 16 µg/mL (by protocol). actives 0.25% (n = 86,000);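 active means mean growth activity at or below -80% and every replicate also at or below -80%; inconclusive means mean at or below -80% but some replicate above -80%; inactive means mean growth activity above -80%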;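 further: 0% = DMSO wells and -100% = levofloxacin 16 µg/mL wells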
T cruzi growth-2: inhibitors of T. cruzi proliferation | AID 651739 | shares compounds with T cruzi growth-1 | T. cruzi beta-gal in NIH3T3, GalScreen luminescence, 90 h | inhibition, % at 8.35 µM | actives 72% (n = 5,600);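 active means mean replicate inhibition above about 95% and at least 55% of replicates individually reaching it, limit read from the data; inconclusive means only one of the two criteria is met; inactive means neither criterion is met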
T cruzi growth-3: Trypanosoma cruzi proliferation inhibition | shares compounds with T cruzi growth-1 | T. cruzi beta-gal in NIH3T3, GalScreen luminescence, 90 h | inhibition, % at 2.09 µM | actives 21% (n = 5,600) | AID 651740;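 active means mean inhibition above about 95%, with at least 55% of replicates also reaching it, limit read from the data; inconclusive means meets just one of the two conditions; inactive means meets neither condition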;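 further: plate controls were neutral control median for no effect and positive control median for full effect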
3T3 cytotox: NIH/3T3 (mouse) viability loss; shares compounds with T cruzi growth-1; cytotoxicity (signal decrease), % at 8.35 µM; AID 651742; actives 14% (n = 5,600); NIH/3T3 viability, CellTiter-Glo ATP luminescence, 90 h;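 active means mean signal decrease across replicates above about 35% based on untreated-well scatter, with enough replicates individually passing, limit read from the data; inconclusive means no rule stated though some were filed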;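 further: 0% = median of neutral control wells and 100% = median of positive control wells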
3T3 cytotox 2: cytotoxicity in mouse NIH/3T3 fibroblasts. shares compounds with T cruzi growth-1. NIH/3T3 viability, CellTiter-Glo ATP luminescence, 90 h. inhibition, % at 24.9 µM. actives 56% (n = 5,600). AID 651744;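 active means mean loss of cell viability signal at or above a set limit, and enough replicates individually reaching it; inconclusive means meets only the mean limit or only the replicate share; inactive means meets neither condition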;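 further: 0% = median of neutral control wells and 100% = median of positive control wells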
Active calls of the source: *; ? = inconclusive; · = not tested or not shown; ! = a repeat was not active.

SMILES	T cruzi growth-1	Pf Dd2 growth	C diff growth	T cruzi growth-2	T cruzi growth-3	3T3 cytotox	3T3 cytotox 2
Cc1cccc(-c2ccc([C@H]3[C@@H](CO)N4CCCCN(S(=O)(=O)c5cccc(C)c5)C[C@@H]34)cc2)c1	73	-43	8	·	·	·	·
COc1ccccc1CNC(=O)C[C@H]1C[C@H]2c3cc(NC(=O)Nc4ccc(C(F)(F)F)cc4)ccc3O[C@H]2[C@@H](CO)O1	123*	-33	8	105*	65	-9	-2
C[C@@H]1CCCCO[C@@H](CN(C)S(=O)(=O)c2cccs2)[C@@H](C)CN([C@@H](C)CO)C(=O)c2cc(NS(C)(=O)=O)ccc2O1	-6	17	10	·	·	·	·
COc1ccccc1C#Cc1ccc([C@H]2[C@H](CO)N3CCCCN(S(C)(=O)=O)C[C@@H]23)cc1	?	-14	4	106*	74	39*	70*
CN(C)C(=O)C[C@H]1C=C[C@@H](NC(=O)NC2CCCCC2)[C@H](CO)O1	·	-5	-1	·	·	·	·
CC(C)NC(=O)Nc1ccc2c(c1)C(=O)N([C@H](C)CO)C[C@@H](C)[C@@H](CN(C)Cc1ccc3c(c1)OCO3)OCCCC[C@@H](C)O2	-3	-48	1	·	·	·	·
COc1cccc(-c2ccc3c(c2)O[C@@H](CN(C)Cc2cccnc2)[C@@H](C)CN([C@H](C)CO)S3(=O)=O)c1	91	-26	-1	·	·	·	·
C[C@H]1CN([C@@H](C)CO)C(=O)c2cccc(NC(=O)C3CC3)c2O[C@H]1CN(C)C(=O)Nc1ccc2c(c1)OCO2	32	-26	-4	·	·	·	·
N#C[C@H]1[C@@H](c2ccc(C#CC3CC3)cc2)[C@@H](CO)N1S(=O)(=O)c1ccccc1	96*	-13	6	107*	63	-7	36*
Cc1ccc(S(=O)(=O)Nc2ccc3c(c2)C(=O)N([C@H](C)CO)C[C@@H](C)[C@H](CN(C)S(=O)(=O)c2cccs2)OCCCC[C@H](C)O3)cc1	·	·	-9	·	·	·	·
O=C(C[C@H]1C[C@@H]2c3cc(NC(=O)Nc4ccccc4)ccc3O[C@@H]2[C@H](CO)O1)NCc1cccc(F)c1	39	-57	2	·	·	·	·
O=C(C[C@H]1CC[C@H]2[C@@H](COC[C@@H](O)CN2Cc2cccc(C(F)(F)F)c2)O1)NCc1ccc(Cl)cc1	125*	-3	45	92	33	8	87*
COc1ccc(C#Cc2cnc3c(c2)C(=O)N([C@H](C)CO)C[C@H](C)[C@@H](CN(C)C(=O)Nc2cccc(OC)c2)O3)cc1	110*!	-43	4	96*	47	-4	29*
COc1ccc2c3c(n(C)c2c1)[C@H](CO)N(CC1CC1)CC31CCN(C(C)=O)CC1	·	44	·	·	·	·	·
C[C@H](O)C#Cc1ccc([C@H]2[C@H]3CN(C(=O)c4ccncc4)CCCCN3[C@H]2CO)cc1	101*	17	-7	-4	1	-9	11
N#C[C@@H]1[C@@H](c2ccccc2)[C@@H](CO)N1C(=O)C1CCCC1	55	10	-17	·	·	·	·
COc1cccc(C#Cc2ccc([C@H]3[C@@H](CO)N(C(=O)C4CC4)[C@H]3C#N)cc2)c1	98*	-76	6	103*	113*	6	18
CN(C)CC(=O)Nc1ccc2c(c1)[C@H]1C[C@H](CC(=O)NCc3cccnc3)O[C@H](CO)[C@H]1O2	28	14	-3	·	·	·	·
C[C@@H]1CN([C@H](C)CO)S(=O)(=O)c2ccc(-c3cncnc3)cc2O[C@@H]1CN(C)Cc1cncnc1	25	46	-2	·	·	·	·
C[C@@H]1CN([C@H](C)CO)C(=O)c2cc(/C=C/c3ccccc3)cnc2O[C@@H]1CN(C)C(=O)Nc1ccccc1F	85	-34	-2	·	·	·	·
O=C(C[C@@H]1CC[C@@H]2[C@H](COC[C@H](O)CN2Cc2cc(F)ccc2F)O1)N1CCc2ccccc2C1	100*	-60	3	83	4	-15	20
COCC#Cc1ccc2c(c1)O[C@H](CN(C)C(=O)CN(C)C)[C@H](C)CN([C@@H](C)CO)S2(=O)=O	-70	23	-6	·	·	·	·
CNC(=O)C[C@@H]1CC[C@@H]2[C@H](COc3ccc(NC(=O)Nc4ccccc4OC)cc3C(=O)N2C)O1	-8	2	-4	·	·	·	·
C[C@H](CO)N1C[C@H](C)[C@H](CN(C)C(=O)Nc2ccc(C(F)(F)F)cc2)OCCCC[C@H](C)Oc2ccc(NC(=O)NC3CCCCC3)cc2C1=O	122*	-12	-2	?	106*	11	4
Cc1ccc(S(=O)(=O)N(C)C[C@@H]2OCCCC[C@@H](C)Oc3ccc(NC(=O)Nc4ccc(F)cc4)cc3C(=O)N([C@@H](C)CO)C[C@@H]2C)cc1	107*	-85*	·	111*	105*	1	47*
SMILES	T cruzi growth-1	Pf Dd2 growth	C diff growth	T cruzi growth-2	T cruzi growth-3	3T3 cytotox	3T3 cytotox 2
N#Cc1cccc(-c2ccc3c(c2)[C@@H]2[C@@H](CCN2C(=O)C2CCCCC2)[C@@H](CO)N3)c1	80	3	-22	·	·	·	·
COc1ccc(NC(=O)N(C)C[C@H]2OCCCC[C@@H](C)Oc3ccc(NC(=O)Nc4c(C)noc4C)cc3C(=O)N([C@@H](C)CO)C[C@H]2C)cc1	9	15	-3	·	·	·	·
O=C(C[C@@H]1C[C@H]2c3cc(NC(=O)Nc4ccccc4)ccc3O[C@H]2[C@H](CO)O1)NCc1ccccn1	6	4	0	·	·	·	·
COc1ccc(NC(=O)N2CCCCN3[C@H](CO)[C@@H](c4ccc(C#Cc5ccccc5)cc4)[C@@H]3C2)cc1	112*	7	48	91	95	37*	104*
Cc1ccc(-c2ccc3c(c2)O[C@H](CN(C)C(=O)Nc2ccccc2)[C@H](C)CN([C@@H](C)CO)S3(=O)=O)cc1	·	-13	-1	·	·	·	·
COc1ccc(CN(C)C[C@@H]2OCCCC[C@H](C)Oc3ccc(NC(=O)Nc4ccc(F)cc4)cc3C(=O)N([C@H](C)CO)C[C@@H]2C)cc1	65	-20	9	·	·	·	·
CC(C)C#Cc1ccc2c(c1)O[C@@H](CN(C)Cc1cccnc1)[C@H](C)CN([C@H](C)CO)S2(=O)=O	100*	-61	6	99*	92	40*	106*
Cc1ccccc1S(=O)(=O)N1CCCCN2[C@@H](CO)[C@H](c3ccc(-c4cccnc4)cc3)[C@@H]2C1	102*	-25	4	102*	71	30	38*
